The record followed here is the supplement of paper PMC10849652.

What all share (test): log2 fold change, soluble protein after heating vs DMSO (PISA); higher = thermal stabilisation; K562 cells, 10 uM, 30 min; active = over 0.2 and 3.5 SD of the protein, either way, in both replicates (recomputed)
Compound in experiment [1]: C1=CC=C(C=C1)[C@H](COC2=CC3=C(C=C2)NC(=O)N3)NC(=O)C4=CC=CN(C4=O)CC5=CC(=C(C=C5)F)F
The method, boiled down: (§1)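 Thermal stability values are relative to control samples and come from duplicates. They are expressed as log2 fold changes. For measurement, K562 cells (2×10^6 cells/mL) received 10 μM compound for 30 min, and aliquots were heated for 3 min over 48°C-58°C, pooled, and extracted at 4°C in PBS with 0.5% NP-40. Soluble protein, the supernatant after 21,000xg for 90 min, was quantified by TMTpro 16plex LC-MS/MS with equalised channel sums.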

Compound in experiment [2]: CC1=C(SC2=C1C(=N[C@H](C3=NN=C(N32)C)CC(=O)N)C4=CC=C(C=C4)Cl)C
Put shortly: as §1

Compound in experiment [3]: CC1=C2C(=CC=C1)N=C(N(C2=O)C3=CC=CC=C3C)CN4C=NC5=C(N=CN=C54)N
The method, boiled down: as §1

Compound in experiment [4]: Cc1sc2c(c1C)C(c1ccc(Cl)cc1)=N[C@@H](CC(=O)OC(C)(C)C)c1nnc(C)n1-2
The method, boiled down:
as §1

Compound in experiment [5]: c1ccc([C@@H]2C[C@H]2NC2CCNCC2)cc1
Put shortly: as §1

The full data set covers some 7,900 targets. This sample favours those with a hit. About 0.6% of all pairs of compound and target were hits. Values without a mark were called inactive.

UniProt Q8N5C7, sequence (Q8N5C7 whole entry, looked up): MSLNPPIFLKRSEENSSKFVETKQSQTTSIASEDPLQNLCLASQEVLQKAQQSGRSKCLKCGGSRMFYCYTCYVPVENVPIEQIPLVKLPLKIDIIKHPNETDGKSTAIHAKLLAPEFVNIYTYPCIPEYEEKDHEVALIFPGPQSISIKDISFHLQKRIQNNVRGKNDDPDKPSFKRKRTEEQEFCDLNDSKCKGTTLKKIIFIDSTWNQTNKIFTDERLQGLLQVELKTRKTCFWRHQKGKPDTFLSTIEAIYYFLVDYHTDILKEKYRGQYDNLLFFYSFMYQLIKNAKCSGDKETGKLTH
UniProt Q8IX18, sequence (Q8IX18 whole entry, looked up): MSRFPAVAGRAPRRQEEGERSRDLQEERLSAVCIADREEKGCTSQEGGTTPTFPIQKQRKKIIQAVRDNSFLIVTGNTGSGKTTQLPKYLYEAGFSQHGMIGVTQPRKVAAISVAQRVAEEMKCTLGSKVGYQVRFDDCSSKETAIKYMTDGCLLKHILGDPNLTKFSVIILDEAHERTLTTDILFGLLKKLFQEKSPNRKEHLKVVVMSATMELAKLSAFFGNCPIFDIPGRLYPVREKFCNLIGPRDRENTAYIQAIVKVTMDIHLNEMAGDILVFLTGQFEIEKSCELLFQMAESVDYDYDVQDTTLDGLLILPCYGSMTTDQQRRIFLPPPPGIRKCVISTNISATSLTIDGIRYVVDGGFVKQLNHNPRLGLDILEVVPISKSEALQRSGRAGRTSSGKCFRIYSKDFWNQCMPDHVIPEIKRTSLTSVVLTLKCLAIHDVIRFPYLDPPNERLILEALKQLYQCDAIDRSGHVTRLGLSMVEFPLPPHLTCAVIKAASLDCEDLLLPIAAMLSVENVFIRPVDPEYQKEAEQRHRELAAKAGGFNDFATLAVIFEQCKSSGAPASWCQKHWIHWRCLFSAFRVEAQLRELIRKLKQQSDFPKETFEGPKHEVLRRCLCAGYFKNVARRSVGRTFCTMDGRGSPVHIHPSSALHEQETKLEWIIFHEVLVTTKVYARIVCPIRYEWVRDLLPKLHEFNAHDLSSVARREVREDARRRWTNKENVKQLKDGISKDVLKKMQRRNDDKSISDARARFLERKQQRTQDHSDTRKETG
UniProt O60888, sequence (O60888 whole entry, looked up): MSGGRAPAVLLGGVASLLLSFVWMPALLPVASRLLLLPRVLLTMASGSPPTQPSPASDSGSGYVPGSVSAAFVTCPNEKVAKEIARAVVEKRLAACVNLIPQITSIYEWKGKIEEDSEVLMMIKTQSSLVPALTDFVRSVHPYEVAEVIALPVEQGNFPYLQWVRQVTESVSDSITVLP
UniProt P68104, sequence (P68104 whole entry, looked up): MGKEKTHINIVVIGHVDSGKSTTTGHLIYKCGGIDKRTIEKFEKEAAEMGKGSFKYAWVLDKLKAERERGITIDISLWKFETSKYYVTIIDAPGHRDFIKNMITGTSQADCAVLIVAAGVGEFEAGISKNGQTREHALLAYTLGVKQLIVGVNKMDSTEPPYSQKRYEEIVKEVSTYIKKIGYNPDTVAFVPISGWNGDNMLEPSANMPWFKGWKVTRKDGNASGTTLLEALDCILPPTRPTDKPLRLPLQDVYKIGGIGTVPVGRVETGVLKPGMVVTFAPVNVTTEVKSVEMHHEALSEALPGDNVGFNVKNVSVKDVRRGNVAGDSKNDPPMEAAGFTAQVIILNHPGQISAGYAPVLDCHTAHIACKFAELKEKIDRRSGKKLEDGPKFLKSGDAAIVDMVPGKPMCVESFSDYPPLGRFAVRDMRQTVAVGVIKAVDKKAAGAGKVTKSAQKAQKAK
UniProt Q96LJ7, sequence (Q96LJ7 whole entry, looked up): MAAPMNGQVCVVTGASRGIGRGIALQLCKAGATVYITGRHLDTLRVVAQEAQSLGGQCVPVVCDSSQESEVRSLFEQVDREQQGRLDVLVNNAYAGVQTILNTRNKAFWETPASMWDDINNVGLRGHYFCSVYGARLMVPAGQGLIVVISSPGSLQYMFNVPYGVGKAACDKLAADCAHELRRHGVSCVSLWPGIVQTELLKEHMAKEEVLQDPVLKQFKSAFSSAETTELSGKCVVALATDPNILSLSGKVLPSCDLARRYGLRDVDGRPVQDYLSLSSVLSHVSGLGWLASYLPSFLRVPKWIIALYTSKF
UniProt P18146, sequence (P18146 whole entry, looked up): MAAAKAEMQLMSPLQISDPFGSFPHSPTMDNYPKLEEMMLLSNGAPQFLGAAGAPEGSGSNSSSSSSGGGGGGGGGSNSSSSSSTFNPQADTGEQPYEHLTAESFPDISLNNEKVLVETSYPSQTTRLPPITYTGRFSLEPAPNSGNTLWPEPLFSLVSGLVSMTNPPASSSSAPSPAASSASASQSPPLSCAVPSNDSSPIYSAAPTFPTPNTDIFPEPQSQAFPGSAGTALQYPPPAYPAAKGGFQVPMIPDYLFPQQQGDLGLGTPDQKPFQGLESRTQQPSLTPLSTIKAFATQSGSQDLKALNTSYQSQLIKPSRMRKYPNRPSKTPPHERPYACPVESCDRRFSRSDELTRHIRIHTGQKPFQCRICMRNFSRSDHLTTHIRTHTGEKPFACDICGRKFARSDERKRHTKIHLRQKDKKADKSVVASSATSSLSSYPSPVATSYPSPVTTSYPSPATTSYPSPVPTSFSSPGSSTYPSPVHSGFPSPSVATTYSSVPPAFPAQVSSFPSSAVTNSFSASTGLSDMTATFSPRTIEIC
UniProt Q9NXF7, sequence (Q9NXF7 whole entry, looked up): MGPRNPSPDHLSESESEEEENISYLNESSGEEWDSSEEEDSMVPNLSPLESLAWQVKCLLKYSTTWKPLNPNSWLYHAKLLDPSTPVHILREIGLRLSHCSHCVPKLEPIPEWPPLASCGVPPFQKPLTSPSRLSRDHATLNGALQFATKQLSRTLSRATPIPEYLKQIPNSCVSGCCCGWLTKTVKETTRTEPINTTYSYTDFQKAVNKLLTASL
UniProt Q9BU89, sequence (Q9BU89 whole entry, looked up): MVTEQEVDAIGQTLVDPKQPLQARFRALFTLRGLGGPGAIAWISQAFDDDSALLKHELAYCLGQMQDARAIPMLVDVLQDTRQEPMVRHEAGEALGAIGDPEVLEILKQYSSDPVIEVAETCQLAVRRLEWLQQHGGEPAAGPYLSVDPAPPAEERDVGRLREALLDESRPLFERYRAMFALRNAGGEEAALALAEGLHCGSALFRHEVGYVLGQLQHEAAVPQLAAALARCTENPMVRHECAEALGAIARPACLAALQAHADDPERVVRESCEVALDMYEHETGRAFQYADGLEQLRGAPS

As to CUTA isoform 2 (UniProt O60888), the log2 fold change in experiment [1] was 0.099; in experiment [2] it was 0.116; in experiment [3] it was -0.289; in experiment [4], -0.123; in experiment [5], 0.015.
In the same order, the values of DHX40 (UniProt Q8IX18) are 0.026, 0.101, 0.072, 0.093 and -0.022.
Turning to DOHH (UniProt Q9BU89), the log2 fold change is 0.218 in experiment [1]; 0.072 in experiment [2]; -0.062 in experiment [3]; 0.031 in experiment [4]; -0.088 in experiment [5].
For EEF1A1 (UniProt P68104), the log2 fold change in experiment [1] is 0.112; in experiment [2] it was 0.212; in experiment [3], -0.097; in experiment [4], 0.125; in experiment [5], -0.471.
In the case of DHRS1 (UniProt Q96LJ7), the log2 fold change in experiment [1] was 0.241; in experiment [2] it was 0.015; in experiment [3], 0.216; in experiment [4], 0.321; in experiment [5], 0.013.
On to EGR1 (UniProt P18146), for which the log2 fold change is 0.034 in experiment [1]; 0.241 in experiment [2]; -0.097 in experiment [3]; 0.705 in experiment [4]; 0.07 in experiment [5].
Take DTWD1 (UniProt Q8N5C7): the log2 fold change was -0.051 in experiment [1]; -0.011 in experiment [2]; 0.152 in experiment [3]; -0.056 in experiment [4]; 0.07 in experiment [5].
In the same order, the values of DNAJB1 (UniProt M0R128) are -0.843 (active), 0.006, 0.106, 0.078 and 0.061.
In the same order, the values of DCAF16 (UniProt Q9NXF7) are 0.06, 0.056, 0.079, 0.032 and -0.032.
